# Among all 360,000 compounds or so, about 16,000 (4.4%) were called active. Entries that show only a call come without a potency. Inconclusive results (about 9%) are left out. This is one part of a sample in which actives are shown more often than they occur. Calls follow the shape of the dose curve; as a rule, active = well fitted inhibition curve with a large enough effect; inconclusive = small, poorly fitted or top-dose-only effect; inactive = no such curve, though single readings can be large or run the other way.
# Target: Bromodomain adjacent to zinc finger domain protein 2B (Homo sapiens) (UniProt Q9UIF8)
# Assay: qHTS Assay for Inhibitors of BAZ2B; also: nearly all actives have a fitted effect of over 60% in size
# Details: AlphaScreen BAZ2B-H3K14Ac peptide displacement; series mostly up to 114 µM
# Summary of the method: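 AlphaScreen displacement of biotin-H3(5-23)K14Ac peptide (50 nM final) from BAZ2B (50 nM final) in PBS pH 7.4, 0.01% Tween-20; complex preformed 30 min RT, then compounds (top 110 uM) 30 min RT, beads 20 min dark.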
# Potency is read from the fitted curve at half-maximal effect.
# Bromodomain adjacent to zinc finger domain protein 2B (Homo sapiens), sequence (Q9UIF8 whole entry, looked up, the tested form may be a part): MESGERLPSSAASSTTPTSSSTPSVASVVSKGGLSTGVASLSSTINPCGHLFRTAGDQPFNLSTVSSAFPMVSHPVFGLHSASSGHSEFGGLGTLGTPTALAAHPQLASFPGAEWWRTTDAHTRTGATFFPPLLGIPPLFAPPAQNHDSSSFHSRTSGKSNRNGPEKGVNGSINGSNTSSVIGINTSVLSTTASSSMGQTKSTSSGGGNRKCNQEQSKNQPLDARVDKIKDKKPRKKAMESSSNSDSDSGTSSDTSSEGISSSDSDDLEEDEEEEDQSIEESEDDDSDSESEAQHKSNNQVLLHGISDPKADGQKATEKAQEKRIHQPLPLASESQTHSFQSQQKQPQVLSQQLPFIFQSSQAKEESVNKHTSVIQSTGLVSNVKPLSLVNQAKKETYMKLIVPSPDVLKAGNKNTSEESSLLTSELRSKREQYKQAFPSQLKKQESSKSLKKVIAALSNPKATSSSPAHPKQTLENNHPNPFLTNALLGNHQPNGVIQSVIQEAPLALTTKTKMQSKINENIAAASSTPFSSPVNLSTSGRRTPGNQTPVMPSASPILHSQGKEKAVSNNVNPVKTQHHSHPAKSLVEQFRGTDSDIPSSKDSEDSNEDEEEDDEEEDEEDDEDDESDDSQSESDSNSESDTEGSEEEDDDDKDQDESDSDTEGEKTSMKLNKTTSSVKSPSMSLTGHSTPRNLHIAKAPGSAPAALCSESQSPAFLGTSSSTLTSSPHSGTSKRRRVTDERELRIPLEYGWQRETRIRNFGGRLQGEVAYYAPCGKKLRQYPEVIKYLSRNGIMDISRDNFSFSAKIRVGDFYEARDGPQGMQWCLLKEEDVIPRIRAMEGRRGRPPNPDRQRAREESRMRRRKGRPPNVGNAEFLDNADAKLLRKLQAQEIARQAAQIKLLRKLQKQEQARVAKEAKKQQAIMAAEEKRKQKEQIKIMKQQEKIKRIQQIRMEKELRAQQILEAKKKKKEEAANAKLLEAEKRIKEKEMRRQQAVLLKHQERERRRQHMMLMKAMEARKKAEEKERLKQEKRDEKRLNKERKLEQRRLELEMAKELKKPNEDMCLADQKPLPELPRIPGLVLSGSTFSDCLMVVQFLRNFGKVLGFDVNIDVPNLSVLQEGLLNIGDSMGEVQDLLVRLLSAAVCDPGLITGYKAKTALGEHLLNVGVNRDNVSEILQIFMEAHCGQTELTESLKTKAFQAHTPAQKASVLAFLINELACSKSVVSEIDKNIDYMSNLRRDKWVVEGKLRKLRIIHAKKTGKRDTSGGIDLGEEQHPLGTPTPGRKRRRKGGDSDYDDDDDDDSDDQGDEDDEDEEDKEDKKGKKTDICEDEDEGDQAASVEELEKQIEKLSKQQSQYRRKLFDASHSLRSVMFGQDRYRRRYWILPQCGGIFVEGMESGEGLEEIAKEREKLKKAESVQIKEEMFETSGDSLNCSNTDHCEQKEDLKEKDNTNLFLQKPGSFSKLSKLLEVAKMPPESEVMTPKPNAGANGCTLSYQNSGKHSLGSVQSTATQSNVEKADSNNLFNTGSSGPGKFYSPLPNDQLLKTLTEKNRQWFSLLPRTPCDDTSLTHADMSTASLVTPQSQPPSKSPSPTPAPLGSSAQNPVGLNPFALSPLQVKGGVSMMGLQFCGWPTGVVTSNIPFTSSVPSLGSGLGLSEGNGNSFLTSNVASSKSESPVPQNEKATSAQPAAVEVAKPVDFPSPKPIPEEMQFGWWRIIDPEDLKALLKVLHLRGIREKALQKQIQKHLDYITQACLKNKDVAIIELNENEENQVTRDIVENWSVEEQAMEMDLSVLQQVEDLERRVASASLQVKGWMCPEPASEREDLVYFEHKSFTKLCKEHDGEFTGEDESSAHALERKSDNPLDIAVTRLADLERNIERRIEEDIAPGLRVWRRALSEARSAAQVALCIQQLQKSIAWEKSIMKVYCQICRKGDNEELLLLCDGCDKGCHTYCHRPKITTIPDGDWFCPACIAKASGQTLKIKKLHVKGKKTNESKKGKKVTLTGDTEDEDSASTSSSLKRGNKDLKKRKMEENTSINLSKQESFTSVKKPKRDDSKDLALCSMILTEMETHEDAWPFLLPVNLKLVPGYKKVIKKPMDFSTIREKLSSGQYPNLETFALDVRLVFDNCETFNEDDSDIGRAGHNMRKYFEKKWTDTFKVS
row,Compound,Potency
1,CN(Cc1ccccc1)C(=O)CCS(=O)(=O)c1cc(Br)cc2c1N(C(=O)C1CC1)CC2,inactive
2,CCOC(=O)C1=C(C)N=C2c3ccccc3C(=O)C2C1c1ccc(Br)cc1 (centres undefined),22.4 µM (active)
3,Cc1ccc(OCc2n[nH]c(=S)n2-c2ccccc2)cc1,inactive
4,O=c1cc(Cn2nnc(-c3ccc(Cl)cc3)n2)nc2sccn12,inactive
5,CC1=C(C(=O)OCC(C)C)C(c2ccc(OCc3ccccc3)cc2)N2C(=O)CCSC2=N1 (centres undefined),inactive
6,CCc1ccccc1NC(=O)CSc1nnc(-c2ccccc2)c(-c2ccccc2)n1,inactive
7,Cc1oc2ncnc(N3CCCCC3)c2c1C(=O)N1CCN(c2cccc(Cl)c2)CC1,inactive
8,CS(=O)(=O)N(CC(=O)N1CCN(Cc2ccccc2)CC1)c1ccc2c(c1)OCCO2,inactive
9,CCOc1ccc(OCC)c(NS(=O)(=O)c2ccc3[nH]c(=O)ccc3c2)c1,inactive
10,O=C1N=C(N2CCCC2)S/C1=C\c1cccc(Br)c1,inactive
11,COc1ccc(Cl)cc1NC(=O)CN(C)Cc1ccc(OC)c(OC)c1,20 µM (active)
12,CN(C(=O)CSc1nc2ccccc2n1Cc1ccccc1C#N)c1ccccc1,inactive
13,COc1ccc(CCNc2ncnc3c2cnn3-c2ccc(C)cc2)cc1,inactive
14,CCOc1cccc(NC(=O)CSc2ncc(-c3ccc(Cl)cc3)[nH]2)c1,inactive
15,COc1ccc(-c2noc(CSc3nc(C)cc(=O)[nH]3)n2)cc1OC,inactive
16,CN1CCN(c2ccc(NC(=O)c3ccccc3)cc2)CC1,inactive
17,COc1ccc(-c2nnc3n2CCCCC3)cc1,inactive
18,Cc1ccc(O)c(NC(=O)CCS(=O)(=O)c2nc(-c3ccc4c(c3)OCO4)cc(C(F)(F)F)n2)c1,inactive
19,Cc1cnc(NC(=O)C2CCCC2)s1,inactive
20,Cc1ccc(Nc2nc(-c3ccc(O)cc3O)cs2)nc1,50.1 µM (active)
21,Cc1cccc(N2CCN(C(=O)c3cc4c(=O)oc5ccccc5c4s3)CC2C)c1 (centres undefined),inactive
22,Cc1ccc(/C=C2\SC(=S)N(CCC(=O)Nc3ccc(O)cc3)C2=O)cc1,inactive
23,CCOc1ccc(C2C(C(=O)Nc3ccc(Cl)cc3)=C(C)Nc3nc(C(F)(F)F)nn32)cc1 (centres undefined),inactive
24,Cc1csc(=NC(=O)c2ccccc2)n1CCO,inactive
25,Cn1c(=O)sc2cc(NS(=O)(=O)c3ccc(C(C)(C)C)cc3)ccc21,inactive

row,Compound,Potency
1,CC(CNC(=O)c1nnc(Cc2cccc(F)c2)o1)c1ccccc1 (centres undefined),inactive
2,CCOC(=O)Nc1ccc2c(c1)N(C(=O)CN1CCN3CCCC3C1)c1ccccc1CC2 (centres undefined),70.8 µM (active)
3,CN(C)CCCNC(=S)NCc1ccc(Cl)cc1,inactive
4,C/C(=C\C(=O)c1ccccc1)Nc1cccc(O)c1,50.1 µM (active)
5,Cc1ccc2ncc(C(=O)Nc3ccc(OC(F)(F)F)cc3)c(=O)n2c1,inactive
6,CCOC(=O)C1CCCCN1Cc1ccc(OC)c(OC)c1OC (centres undefined),31.6 µM (active)
7,CSc1ccccc1-c1nnc(NC(=O)c2ccc3c(c2)OCCO3)o1,inactive
8,O=C(NNC(=O)c1cc2c(s1)CCCC2)c1ccccc1,inactive
9,Cc1ccc(C(=O)CSc2nc(-c3ccccc3)nc3c2CCCC3)c(C)c1,inactive
10,C#CCOc1ccc(C2CC(=O)Nc3c2c(C)nn3-c2nc(C)cc(C)n2)cc1 (centres undefined),inactive
11,COCCCn1c(Cc2csc(Nc3cccc(Cl)c3)n2)nnc1SCC(=O)OC1CCCCC1,39.8 µM (active)
12,COc1ccc(Cc2nc3ccc(C(=O)NCc4ccccc4Cl)cc3o2)cc1,inactive
13,Cc1cc(-c2ccc(C)c(S(=O)(=O)N3c4ccccc4CC3C)c2)on1 (centres undefined),inactive
14,Cc1ccn2c(=O)nc(SCC(=O)NCc3ccc4c(c3)OCO4)nc2c1,56.2 µM (active)
15,S=c1[nH]nc(-c2ccncc2)n1/N=C/c1ccccc1Cl,inactive
16,O=C(Cc1ccc(S(=O)(=O)N2CCOCC2)s1)NCCC(c1ccccc1)c1ccccc1,inactive
17,COc1cccc(C(=O)NCc2ccc3c(c2)CCN3C(=O)c2ccncc2)c1,inactive
18,CCN1/C(=C/C(=S)Nc2ccccc2)Sc2ccccc21,22.4 µM (active)
19,Cc1ccccc1NC(=O)Cn1cc(C(=O)c2cccs2)c2ccccc21,inactive
20,COc1ccc(C(=O)N2CCC(c3nc4ccccc4o3)CC2)cc1,inactive
21,Cc1ccnc(N2CCCC(C(=O)NC3CC3)C2)n1 (centres undefined),inactive
22,Cc1c(Cl)cccc1NC(=O)C1CCCN(C(=O)c2cnn(-c3ccccc3)c2-n2cccc2)C1 (centres undefined),inactive
23,CC(C)c1ccc(NC(=O)c2cc(S(=O)(=O)N3CCc4ccccc4C3)ccc2F)cc1,inactive
24,C#CCN(N(C)c1ncc(C(F)(F)F)cc1Cl)S(=O)(=O)c1ccc2ccccc2c1,inactive
25,Cc1ccnc(SCC(N)=O)n1,inactive

row,Compound,Potency
1,CCCC(=O)Nc1cc(C(=O)NCc2ccc(OC)cc2)ccc1S(=O)(=O)c1ccc(Cl)cc1,inactive
2,CCCCS(=O)(=O)c1oc(-c2cccs2)nc1S(=O)(=O)c1ccccc1,inactive
3,Cc1cc(C)cc(Nc2ncnc3onc(-c4ccc(F)cc4)c23)c1,inactive
4,COCCNC(=O)c1ccc2c(c1)N=C(C)c1cc(C)ccc1S2,inactive
5,Cc1cc(C)c(C2C3=C(Nc4c2c(C)nn4-c2ccccn2)c2ccccc2C3=O)c(C)c1 (centres undefined),10 µM (active)
6,Cc1cccc2c(=O)cc(CSc3ccccc3NC(=O)C(C)C)[nH]c12,inactive
7,O=C1CC(c2ccc(F)cc2F)c2cc3c(cc2N1)OCO3 (centres undefined),inactive
8,S=c1[nH]nc(-c2cccs2)n1/N=C/c1cccs1,inactive
9,Cc1ccccc1CN1CCC(CNC(=O)c2cc3ccc4cccnc4c3[nH]2)CC1,inactive
10,Cc1ccc(Cl)cc1N(C)C(=O)Cn1nc(Cc2cccnc2)c2ccccc2c1=O,inactive
11,CCN(CC)C(=O)N(CC)Cc1ccccc1,inactive
12,COc1cc(-n2c(C)nc3cc(C(=O)NCc4ccco4)ccc32)cc(OC)c1OC,56.2 µM (active)
13,Cc1ccc(NC(=O)c2cc(S(=O)(=O)NCCC3=CCCCC3)ccc2F)cc1C,inactive
14,Cc1ccc(C)n1C(Cc1ccccc1)C(=O)O (centres undefined),39.8 µM (active)
15,O=C(NCc1ccccc1)c1cc(-c2cccc(Cl)c2)on1,inactive
16,Cc1ccc(N2CC(C(=O)Nc3ccc(N(C)C)cc3)CC2=O)cc1Cl (centres undefined),inactive
17,COc1ccc2c(c1)C(C)=CC(C)(C)N2C(=O)Nc1ccccc1,50.1 µM (active)
18,CN1C(=O)C(CC(N)=O)N(NC(=O)c2ccc(Cl)cc2)C1=S (centres undefined),inactive
19,O=C(CC1N=C2c3ccccc3N=C(SCc3ccccc3Cl)N2C1=O)NCc1ccco1 (centres undefined),50.1 µM (active)
20,C=CCNc1scc(-c2ccccc2)[n+]1CC=C,10 µM (active)
21,CCn1c(SCC(=O)NC2CC2)nnc1-c1ccncc1,inactive
22,COc1ccc(N2CCN(C(=O)c3ccc4c(Cl)c5c(nc4c3)CCCC5)CC2)cc1,inactive
23,COc1ccc(C(c2nnnn2Cc2cccs2)N2CCN(c3ccccc3)CC2)cc1OC (centres undefined),inactive
24,Cc1cccc(C(=O)N2CCc3cc(CNC(=O)Cc4ccc(F)cc4)ccc32)c1,inactive
25,COc1ccc(Cn2c(=O)n(-c3ccccc3C)c(=O)c3c4c(sc32)CN(C(C)=O)CC4)cc1,inactive

row,Compound,Potency
1,CCOC(=O)c1[nH]cnc1C(=O)NC1CCCCC1,50.1 µM (active)
2,CC1CCN(S(=O)(=O)c2ccc3c(ccn3CC(=O)O)c2)CC1,inactive
3,O=C1NN(c2ccccc2)C(=O)/C1=C/c1ccc(-c2cccc(C(=O)O)c2)o1,44.7 µM (active)
4,CCOc1ccc(CNC(=O)c2cccc(Nc3nc4ccccc4n4nnnc34)c2)cc1OC,inactive
5,Cc1cccc(C)c1OCC(=O)NC(Cc1c[nH]c2ccccc12)C(=O)O (centres undefined),inactive
6,Cc1ccc(C2C3=C(Nc4[nH]n(-c5ccccc5)c(=O)c42)c2ccccc2C3=O)cc1 (centres undefined),35.5 µM (active)
7,Oc1c(Cl)cc(Cl)c(Cl)c1Cc1c(O)c(Cl)cc(Cl)c1Cl,50.1 µM (active)
8,O=C(NCCc1csc(-c2ccc(C(F)(F)F)cc2)n1)C(=O)Nc1ccc(F)c(Cl)c1,inactive
9,O=C(CCCCCN1C(=O)c2cccc3cccc(c23)C1=O)NCc1ccco1,inactive
10,Cc1cc(/C=N/NC(N)=O)c(C)n1C1CCCCC1,50.1 µM (active)
11,O=C(C1CC1)N1CCN=C1SCc1ccc(Cl)cc1,inactive
12,CCOC(=O)c1c(NC(=O)c2cc(-c3ccc(Cl)cc3)on2)sc2c1CCCC2,inactive
13,O=C(COc1ccccc1[N+](=O)[O-])N/N=C/c1ccc[nH]1,inactive
14,C/C=C\C=C\C(=O)N1CC2(CC(c3cccc(NC(=O)/C(C)=C\C)c3)=NO2)C[C@H]1C(N)=O (some centres undefined),inactive
15,Cc1cccc(Cn2c(CN3CCC(C(=O)NCc4ccccc4Cl)CC3)cc3ccccc32)c1,inactive
16,Cc1csc(NC(=O)C2=COCCO2)n1,inactive
17,CCC(C)c1ccc2oc(-c3ccc(NC(=O)c4cc5ccccc5o4)cc3)nc2c1 (centres undefined),inactive
18,CCc1ccc(NC(=O)CCS(=O)(=O)c2cc3c(cc2Cl)NC(=O)CO3)cc1,inactive
19,Cc1cc(C)c(NC(=O)Cn2c(SCC(=O)NCc3ccccc3)nc3ccccc32)c(C)c1,inactive
20,COc1ccc(C(=O)Nc2ccc3nc(N4CCCCC4)cc(C)c3c2)cc1OC,inactive
21,O=S(=O)(c1ccc(C2CCCCC2)cc1)N1CCN(c2ccc(Cl)c(Cl)c2)CC1,inactive
22,CCOC(=O)c1cc2c(=O)n3ccccc3nc2n(CCCOC)c1=NC(=O)C(C)(C)Oc1ccc(Cl)cc1,inactive
23,C/C(=N\N1CCN(Cc2ccc(C)cc2)CC1)c1ccco1,inactive
24,CCOc1ccc(NC(=O)c2ncoc2-c2ccco2)cc1,inactive

# Reference: PubChem BioAssay AID504333 (National Center for Advancing Translational Sciences (NCATS), 2011)
